Consider 38 compounds from PubChem BioAssay (NCI).

About 83,000 compounds went through this panel and 20% of them were active in at least one assay; those are over-represented in the sample as a whole.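 Results are percent growth after 48 hours of single-concentration exposure. 100 means growth as in untreated cells, lower positive values show inhibition; negative values down to -100 show cell death.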 Unmarked numbers belong to inactive results. Active and inactive are the calls of the source. Rule for the calls: active = growth percent below 10; inactive = the rest.

The first assay deals with U251 CNS. Put plainly: NCI-60 one-dose screen, 48 h (100 = growth as untreated, 0 = no growth, -100 = all killed). As to conditions: 10 µM unless noted.
As to `O=C(N/N=C/c1ccco1)c1[nH]c2ccc(Br)cc2c1-c1ccccc1`, the growth is 31.7%.

On to `COC(=O)C(C)NS(=O)(=O)/N=C1\NC(=O)NC1=C(Cl)Cl` (configuration not stated), for which the growth was 106%.

As to `COc1cc(/C=C/C(=O)c2ccc(F)cc2)ccc1Oc1nc(NCCO)nc(N2CCOCC2)n1`, the growth was 44.1%.

On to `O=C(CN1CCOCC1)NNc1ncnc2ccccc12`, for which the growth is 85.3%.

The test system of another assay is PC-3 prostate. Described as above. As to conditions: 10 µM unless noted.
For `Cc1cc2nc3c4cc(Cl)ccc4n(CC(=O)NCCN(C)C)c3nc2cc1C`, the growth was 60.8%.

Take `COc1cc(/C=C/C(=O)c2ccc(C)cc2)ccc1Oc1nc(NCCO)nc(N2CCOCC2)n1`: the growth is 30.6%.

Consider `O=C(N/N=C/c1ccc(Cl)s1)c1[nH]c2ccc(Br)cc2c1-c1ccccc1`, for which the growth is 30.2%.

On to `NS(=O)(=O)c1cccc(Nc2nc(SCC(=O)c3ccc([N+](=O)[O-])cc3)nc3ccccc23)c1`, for which the growth is 24.2%.

On to `Nc1c(C(=O)c2ccc(Br)cc2)oc2nc(-c3cnccn3)cc(-c3cccs3)c12`, for which the growth was 96.3%.

In the case of `O=C(N/N=C/c1ccc([N+](=O)[O-])o1)c1[nH]c2ccc(Br)cc2c1-c1ccccc1`, the growth is 16.2%.

Regarding `O=C(N/N=C/c1ccc([N+](=O)[O-])s1)c1[nH]c2ccc(Br)cc2c1-c1ccccc1`, the growth is 26.5%.

In the case of `C#Cc1nc(C2=C(C)C(O)/C(=N/O)C2)cs1` (configuration not stated), the growth is 101%.

Take `COc1cc(/C=C/C(=O)c2cc(OC)c(OC)c(OC)c2)ccc1OCc1ccccc1`: the growth is 40.1%.

On to `CCCC(=O)NC(c1ccc(N(CC)CC)cc1)c1cc(C)c2cccnc2c1O` (configuration not stated), for which the growth is 39.3%.

For `CN1CCc2c(sc3ncnc(N/N=C/c4ccc(Cl)c(Cl)c4)c23)C1`, the growth is 53.6%.

In the case of `O=C(N/N=C/c1ccc[nH]1)c1[nH]c2ccc(Br)cc2c1-c1ccccc1`, the growth is 15.2%.

In the case of `COC(=O)C1CCCN(S(=O)(=O)/N=C2\NC(=O)NC2=C(Cl)Cl)C1` (configuration not stated), the growth was 101%.

For `C=CCn1c(SCC(=O)c2ccccc2)nnc1-c1c[nH]c2ccccc12`, the growth was 89.1%.

On to `COc1ccc(-n2c(SCC(=O)Nc3ccc(-c4nc5ccccc5[nH]4)cc3)nc3ccccc3c2=O)cc1`, for which the growth was 6.41% (active).

On to `O=C(Oc1ccc2ccc(=O)oc2c1)c1ccc(Cl)cc1`, for which the growth is 103%.

On to `COc1ccc(C(=O)/C=C/c2ccc(OCc3ccc(Cl)cc3)c(OC)c2)cc1OC`, for which the growth was 59.4%.

For the compound `O=C(N/N=C/c1cccs1)c1[nH]c2ccc(Br)cc2c1-c1ccccc1`, the growth is 26.1%.

As for `Cc1cc2nc3c4cc(Cl)ccc4n(CC(=S)NCCN(C)C)c3nc2cc1C`, the growth is -30.1% (active).

In the case of `COc1ccc([C@@H]2c3[nH]c4ccccc4c3CC3C(=O)N(C4CCN(Cc5c(F)cccc5F)CC4)CC(=O)N32)c(OC)c1` (some centres not stated), the growth is 35.2% [5.26 µM].

On to `Cc1cc(C(NC(=O)CCCCCNc2cccc3c2C(=O)N(C2CCC(=O)NC2=O)C3=O)c2cccnc2)c(O)c2ncccc12` (configuration not stated), for which the growth is 6.73% (active).

Take `CC(=NNc1ncnc2ccccc12)c1ccc(S(C)(=O)=O)cc1`: the growth is 87.9%.

Regarding `Nc1nc(N)c2c(n1)NC(c1ccc(C(F)(F)F)cc1)CC(c1ccc(Nc3nc(NCCO)nc(Nc4ccc(Cl)cc4)n3)cc1)=N2` (configuration not stated), the growth was -31.5% (active).

As for `COc1ccc(/C=C2\SC(=Nc3cc(C)[nH]n3)NC2=O)cc1`, the growth is 81%.

For `Cn1ccnc1C(=O)/C=C/c1ccc(NC(=O)Nc2ccc(Cl)cc2)cc1`, the growth was 78.8%.

Take `COC(=O)C1CN(S(=O)(=O)/N=C2\NC(=O)NC2=C(Cl)Cl)C1`: the growth is 99.3%.

As to `Nc1nc(N)c2c(n1)NC(c1ccc(F)cc1)CC(c1ccc(Nc3nc(NCCO)nc(Nc4ccc(Cl)cc4)n3)cc1)=N2` (configuration not stated), the growth is 22.7%.

Take `COc1cc(/C=C/C(=O)c2cc(OC)c(OC)c(OC)c2)ccc1OCc1ccc(F)cc1`: the growth is 35%.

As to `CC(O)C(NC(=O)C1CCCN1C(=O)CNC(=O)C1CC(=O)NCC(=O)NC(Cc2c[nH]c3ccccc23)C(=O)NC(Cc2ccc(O)cc2)C(=O)NCC(=O)NC(CO)C(=O)NC(CCC(N)=O)C(=O)NC(Cc2c[nH]c3ccccc23)C(=O)N1)C(=O)NCC(=O)NC(CCC(N)=O)C(=O)NC(CCCNC(=N)N)C(=O)NC(CC(=O)O)C(=O)O` (configuration not stated), the growth is 76.7%.

For the compound `COc1cc(/C=C/C(=O)c2cc(OC)c(OC)c(OC)c2)ccc1Oc1nc(NCCO)nc(N2CCOCC2)n1`, the growth was 37.7%.

Take `COc1cc(N=Cc2sc(Nc3nccs3)nc2O)cc(OC)c1OC`: the growth was 80.9%.

As for `C#Cc1nc(C2=C(C)C(OC(=O)CCC(=O)O)CC2)cs1` (configuration not stated), the growth is 102%.

With `O=C(N/N=C/c1ccc(Br)s1)c1[nH]c2ccc(Br)cc2c1-c1ccccc1`, the growth was 28.8%.

`COc1cc(/C=C/C(=O)c2ccc(Cl)cc2)ccc1Oc1nc(NCCO)nc(N2CCOCC2)n1`: the growth was 95.3%.

Take `O=C(N/N=C/c1ccco1)c1[nH]c2ccc(Br)cc2c1-c1ccccc1`: the growth was 30.2%.

Consider `COC(=O)C(C)NS(=O)(=O)/N=C1\NC(=O)NC1=C(Cl)Cl` (configuration not stated), for which the growth is 92.9%.

In the case of `COc1cc(/C=C/C(=O)c2ccc(F)cc2)ccc1Oc1nc(NCCO)nc(N2CCOCC2)n1`, the growth is 70.8%.

Consider `O=C(CN1CCOCC1)NNc1ncnc2ccccc12`, for which the growth was 78.3%.
